Conditions in all cases: 20 µM
Assay [1] relates to Salmonella enterica typhimurium. Put plainly: growth AUC normalised to DMSO control (fraction of control); higher = less growth inhibition, active = hit call of the paper. An outline of the steps:
(§1)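 Hemin and NAD were added to the medium for Haemophilus parainfluenzae. All pathogens, after two anaerobic passages, were inoculated at a starting OD578 of 0.01 into pre-reduced mGAM plates with 20 μM compound and 1% DMSO under breathable seals, and OD578 was read hourly for 24 h in three biological replicates. AUC of each growth curve was obtained with the trapezoidal rule up to the exponential-to-stationary transition and normalised to DMSO controls from the same plate.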

Another assay concerns Shigella flexneri. The description is as above. An outline of the steps:
as §1

A further assay concerns Vibrio cholerae. The description is as above. The essentials: as §1
Assay [2] has as its system Yersinia pseudotuberculosis. Described as above. An outline of the steps:
as §1

The subject of a further assay is P. vulgatus RND KO. Put plainly: growth AUC normalised to DMSO control (median) (fraction of control); higher = less growth inhibition, active = hit call of the paper. An outline of the steps:
(§2)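 In 96-well plates of mGAM seeded at OD578 0.01, strains that had been passaged twice overnight without oxygen were exposed to approved-drug library compounds at 20 μM with 1% DMSO. Hourly OD578 readings were taken for 24 h in an anaerobic incubator. The trapezoidal-rule area under the curve, with curves truncated at entry into stationary phase, was expressed relative to same-plate vehicle wells as the median of three biological replicates.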

The next assay relates to P. vulgatus WT. The assay is described as above. An outline of the steps:
as §2

For assay [3], the system named is S. enterica typhimurium WT. The assay is described as above. The essentials: as §2
Assay [4] deals with S. enterica typhimurium tolC KO. The assay is described as above. The essentials: as §2

Structures can show the parent of a compound that is named as a salt. Values without a mark were called inactive.
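Throughout, for growth AUC normalised to DMSO control (median): active when median AUC fell below 0.1.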

For the molecule `c1ccc([C@H]2CN3CCSC3=N2)cc1` [Levamisole hydrochloride], the “growth AUC normalised to DMSO control” value was 0.99 in assay [1]; 0.967 with Shigella flexneri; 0.981 with Vibrio cholerae; 1 in assay [2]; 1.03 in the assay with P. vulgatus RND KO; 1.01 in the assay with P. vulgatus WT. In addition, the “growth AUC normalised to DMSO control” value in assay [3] and in assay [4] was 1 throughout.

Consider `CC(=O)N(CC(C)C(=O)O)c1c(I)cc(I)c(N)c1I` (stereo not given) [Iocetamic acid], for which the “growth AUC normalised to DMSO control” value is 0.985 in assay [1]; 0.948 in the assay with Shigella flexneri; 0.939 with Vibrio cholerae; 0.99 in assay [2]; 0.984 in the assay with P. vulgatus RND KO; 0.974 in the assay with P. vulgatus WT. For the same molecule, the “growth AUC normalised to DMSO control” value in assay [3] was 0.989; in assay [4], 0.988.

Take `C[C@H](CCC(=O)O)[C@H]1CC[C@H]2[C@@H]3CC[C@@H]4C[C@H](O)CC[C@]4(C)[C@H]3CC[C@]12C` [Lithocholic acid]: the “growth AUC normalised to DMSO control” value in assay [1] is 1.01; with Shigella flexneri, 1.02; in the assay on Vibrio cholerae, 1.04; in assay [2], 1.02; in the assay with P. vulgatus RND KO, 1.01; in the assay on P. vulgatus WT it was 1.03. Moreover, the “growth AUC normalised to DMSO control” value in assay [3] was 1; in assay [4], 0.995.

As to `O=C(O)c1cn(-c2ccc(F)cc2)c2cc(N3CCNCC3)c(F)cc2c1=O` [Sarafloxacin], the “growth AUC normalised to DMSO control” value is 0.0114 (active) in assay [1]; 0.0236 (active) with Shigella flexneri; 0.0367 (active) in the assay on Vibrio cholerae; 0.0409 (active) in assay [2]; 0.0128 (active) in the assay with P. vulgatus RND KO; 0.0174 (active) in the assay with P. vulgatus WT. In addition, the “growth AUC normalised to DMSO control” value is 0.00503 (active) in assay [3] and 0.0079 (active) in assay [4].

As to `CCOc1ccc(NC(C)=O)cc1` [Phenacetin], the “growth AUC normalised to DMSO control” value in assay [1] is 0.992; with Shigella flexneri, 0.959; in the assay on Vibrio cholerae, 0.984; in assay [2] it was 0.973; in the assay on P. vulgatus RND KO, 1; in the assay with P. vulgatus WT, 0.997. Also, the “growth AUC normalised to DMSO control” value in assay [3] and in assay [4] was 1 each time.

As to `CN(C)CCOC(c1ccccc1)c1ccccc1.Cn1c(=O)c2[nH]c(Cl)nc2n(C)c1=O` [Dimenhydrinate], the “growth AUC normalised to DMSO control” value is 0.975 in assay [1]; 0.984 in the assay on Shigella flexneri; 0.933 in the assay on Vibrio cholerae; 0.982 in assay [2]; 1.01 with P. vulgatus RND KO; 1 in the assay with P. vulgatus WT. For the same molecule, the “growth AUC normalised to DMSO control” value in assay [3] is 0.988; in assay [4], 0.983.

Consider `O=c1[nH]cc(F)c(=O)[nH]1` [5-fluorouracil], for which the “growth AUC normalised to DMSO control” value in assay [1] was 0.842 (active); in the assay on Shigella flexneri, 0.745 (active); in the assay on Vibrio cholerae, 0.942; in assay [2], 0.927; in the assay with P. vulgatus RND KO, 0.0695 (active); with P. vulgatus WT, 0.0782 (active). Moreover, the “growth AUC normalised to DMSO control” value in assay [3] was 0.809; in assay [4], 0.806.

Take `CN1CCC(=C2c3ccccc3Sc3ccccc32)CC1` [Pimethixene maleate]: the “growth AUC normalised to DMSO control” value is 0.988 in assay [1]; 0.948 with Shigella flexneri; 0.853 in the assay on Vibrio cholerae; 1.02 in assay [2]; 0.812 with P. vulgatus RND KO; 0.776 in the assay with P. vulgatus WT. In addition, the “growth AUC normalised to DMSO control” value in assay [3] was 1; in assay [4], 0.956.

Consider `CC(=O)OCC(=O)[C@@]12N=C(C)O[C@@H]1C[C@H]1[C@@H]3CCC4=CC(=O)C=C[C@]4(C)[C@H]3[C@@H](O)C[C@@]12C` [Deflazacort], for which the “growth AUC normalised to DMSO control” value in assay [1] is 0.977; in the assay on Shigella flexneri it was 0.992; with Vibrio cholerae, 1; in assay [2], 0.999; in the assay with P. vulgatus RND KO, 0.999; in the assay with P. vulgatus WT, 1.01. The “growth AUC normalised to DMSO control” value was 0.994 in assay [3] and 0.987 in assay [4].

For `CCCOc1ccc(C(=O)OCCN(CC)CC)cc1N` [Proparacaine hydrochloride], the “growth AUC normalised to DMSO control” value in assay [1] is 1; with Shigella flexneri, 1.02; with Vibrio cholerae it was 1.08; in assay [2], 1; in the assay on P. vulgatus RND KO, 1.03; in the assay with P. vulgatus WT, 1.05. Also, the “growth AUC normalised to DMSO control” value in assay [3] and in assay [4] was 1.01 each time.

Take `OCCOCCN1CCN(C2=Nc3ccccc3Sc3ccccc32)CC1` [Quetiapine hemifumarate]: the “growth AUC normalised to DMSO control” value in assay [1] is 0.999; in the assay with Shigella flexneri it was 0.978; in the assay on Vibrio cholerae it was 0.991; in assay [2], 0.981; in the assay with P. vulgatus RND KO, 0.946; in the assay on P. vulgatus WT, 0.91. Besides, the “growth AUC normalised to DMSO control” value was 1.01 in assay [3] and 0.977 in assay [4].

As to `N[C@@H](Cc1cc(I)c(Oc2ccc(O)c(I)c2)c(I)c1)C(=O)O` [Liothyronine], the “growth AUC normalised to DMSO control” value in assay [1] is 0.985; with Shigella flexneri, 0.951; with Vibrio cholerae, 0.981; in assay [2], 0.976; in the assay on P. vulgatus RND KO, 0.987; with P. vulgatus WT it was 0.984. The figures for the “growth AUC normalised to DMSO control” value in assay [3] and in assay [4] were 1.01 and 1, respectively.

`CC(NCCC(c1ccccc1)c1ccccc1)c1ccccc1` (stereo not given) [Fendiline hydrochloride]: the “growth AUC normalised to DMSO control” value in assay [1] was 1.01; with Shigella flexneri, 1.02; in the assay on Vibrio cholerae it was 0.86; in assay [2], 0.996; with P. vulgatus RND KO, 0.978; in the assay with P. vulgatus WT it was 0.977. Also, the “growth AUC normalised to DMSO control” value in assay [3] was 1; in assay [4], 0.95.

Regarding `CN(CCCCCCCCCCN(C)C(=O)Oc1cccc([N+](C)(C)C)c1)C(=O)Oc1cccc([N+](C)(C)C)c1` [Demecarium bromide], the “growth AUC normalised to DMSO control” value is 0.99 in assay [1]; 1 with Shigella flexneri; 0.984 in the assay with Vibrio cholerae; 1.01 in assay [2]; 0.944 in the assay with P. vulgatus RND KO; 0.88 with P. vulgatus WT. Moreover, the “growth AUC normalised to DMSO control” value in assay [3] is 0.991; in assay [4] it was 0.922.

Regarding `COc1cc(C(=O)NS(=O)(=O)c2ccccc2C)ccc1Cc1cn(C)c2ccc(NC(=O)OC3CCCC3)cc12` [Zafirlukast], the “growth AUC normalised to DMSO control” value in assay [1] was 0.961; in the assay on Shigella flexneri, 0.982; with Vibrio cholerae, 0.966; in assay [2], 0.988; in the assay with P. vulgatus RND KO, 0.84; in the assay with P. vulgatus WT, 0.891. Further, the entries for the “growth AUC normalised to DMSO control” value in assay [3] and in assay [4] were 1.01 and 0.962, respectively.

The values above are taken from the supplement of paper PMC12350171.
